G9a block: blocks human histone lysine methyltransferase G9a | G9a H3K9 monomethylation, AlphaScreen, 2 h | Potency, µM (doses to about 102 µM), actives largely listed as inhibitors | 8.8% of 350,000 active; note: nearly all actives have a fitted effect of over 75% in size
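Enzyme 20 nM + cpd, 15 min RT; add b-H3K9 pep 500 nM / SAM 20 uM; 2 h RT; anti-H3K9me1 Ab 0.5 ug/mL + SA donor / anti-rabbit acceptor beads 20 ug/mL each, 10 min; AlphaScreen read.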
Sfp inh: inhibitors of Bacillus subtilis Sfp phosphopantetheinyl transferase; Q9F4F7; Biochemical Sfp PPTase activity, qHTS; Potency, µM, actives largely listed as inhibitors; 3.5% of 310,000 active; AID 1490;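 note: the enzyme is Sfp with the accession as filed and its product quenches rhodamine fluorescence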
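Fluorescence-quenching assay with 15 nM Sfp, 5 uM rhodamine-CoA and 12.5 uM BHQ-2-labelled ybbR peptide in pH 7.6 Hepes/MgCl2 buffer. Enzyme was pre-incubated with compound for 15 min at room temperature. Rate was taken from the 30-min fluorescence change (525/598 nm).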
JMJD2A Tudor: JMJD2A Tudor domain (human) inhibition. O75164. AlphaScreen JMJD2A-Tudor / H3K4me3 peptide binding. Potency, µM (series often up to 114 µM), actives largely listed as inhibitors. 4.4% of 390,000 active. AID 504339; note: nearly all actives have a fitted effect of over 50% in size
BAZ2B block: BAZ2B (human) inhibition; Potency, µM (top dose mostly 114 µM), most hits filed as inhibitors; 4.4% of 360,000 active; Q9UIF8; AlphaScreen BAZ2B-H3K14Ac peptide displacement; note: nearly all actives have a fitted effect of over 60% in size
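Complex of BAZ2B and biotin-H3K14Ac (50 nM apiece) forms over 30 min at RT, then faces library compounds up to 110 uM for another 30 min; AlphaScreen beads added, 20 min dark incubation, luminescence read.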
HP1b chromo inh: inhibitors of HP1-beta chromodomain binding to methylated histone tails. AlphaScreen HP1-beta / biotin-H3K9me3 peptide binding. Potency, µM (titrated, usually from 114 µM), most hits filed as inhibitors. 0.56% of 390,000 active. AID 540317; note: nearly all actives have a fitted effect of over 70% in size
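AlphaScreen: HP1-beta (50 nM) preformed 30 min with biotin-H3(1-18)K9me3 peptide (50 nM) in PBS pH 7.4, 0.01% Tween-20. Compound added for 30 min at RT, then streptavidin donor/nickel chelate acceptor beads (10 ug/mL) for 30 min.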
Each line names hits and unclear results; the compound was inactive in the other large screens; ! = not active in a repeat. Shown are actives, neighbours in structure and some others; about 12% of the full set was active somewhere. Calls come from the whole dose curve; as a rule, active = well fitted curve in the direction sought with a large enough effect; inconclusive = small, poorly fitted or top-dose-only effect, or another doubt; inactive = no such curve, though single readings can be large; an effect the other way counts as inactive or inconclusive.

Cc1nc(SCc2ccc(O)c([N+](=O)[O-])c2)c([N+](=O)[O-])[nH]1	Sfp inh 18µM, JMJD2A Tudor 22µM, BAZ2B block inconclusive, HP1b chromo inh inconclusive (no result: G9a block)
Cc1ccc(C(C)C)c(OCC(=O)Nc2ccc(-c3nc4ncccc4o3)cc2C)c1	none (no result: Sfp inh)
O=C(/C=C/c1ccco1)NC(=S)Nc1ccccn1	G9a block inconclusive, Sfp inh inconclusive, JMJD2A Tudor 79µM, BAZ2B block 56µM
CCN1CCN(c2ccc(NC(=O)CCc3c(C)nc4c(-c5ccc(F)cc5)c(C)nn4c3C)cc2)CC1	G9a block inconclusive, JMJD2A Tudor inconclusive, BAZ2B block inconclusive
O=C(CSc1nc2ccccc2c(=O)n1-c1ccc(F)cc1)Nc1ccc(N2CCOCC2)cc1	G9a block 44.7µM
COc1cccc(NC(=O)CN(C)C(=O)c2cc(-c3ccco3)nc3ccccc23)c1	G9a block 50.1µM, JMJD2A Tudor 17.8µM, BAZ2B block 79.4µM, HP1b chromo inh inconclusive (no result: Sfp inh)
O=S(=O)(NC1CCCC1)c1ccc(S(=O)(=O)N2CCCN(Cc3ccccc3)C2)cc1	none
CC(C)(C)/C(O)=C/c1nc2ccccc2oc1=O	none (no result: G9a block)
COc1ccc(CCNC(=O)CSc2ccc(NC(C)=O)cc2)cc1OC	none
CC(C)(C)c1ccc(OCC(=O)OCCNC(=O)c2cccnc2)cc1	G9a block 50µM
O=[N+]([O-])c1cccc(/C=N/n2c(COc3ccccc3)n[nH]c2=S)c1	Sfp inh 56.2µM, JMJD2A Tudor 56.2µM, BAZ2B block inconclusive
CC(C)[C@@H](OCc1ccccc1)[C@H](C)/C=N\O[C@@H](C)c1cn([C@@H]2COC[C@@H]2O)nn1	none (no result: G9a block, JMJD2A Tudor, BAZ2B block, HP1b chromo inh)
CCCN1CCOC(CC(=O)Nc2ccc([N+](=O)[O-])cc2)C1=O (stereo not given)	G9a block 20µM
COc1ccc(-c2nc3ccccc3c(=O)n2CCOc2c(C)cccc2C)cc1	none
Cc1ccc(C(=O)NNC(=O)CCC(=O)NCc2ccccc2)cc1Br	none
Cc1c(O)ccc(/C(Cc2ccc3ccccc3n2)=N\N)c1O	G9a block 8.91µM, JMJD2A Tudor inconclusive, BAZ2B block inconclusive
O=C(CSc1n[nH]c(-c2cccnc2)n1)Nc1ccc(Br)cc1	G9a block 8.9µM
Cc1ccc(C(=S)NCS(=O)(=O)c2ccc(C)cc2)cc1	G9a block 39.8µM, Sfp inh inconclusive, JMJD2A Tudor inconclusive, BAZ2B block inconclusive
CC(=O)Nc1cccc(NC(=O)CSc2nn3c(=O)c(C)nnc3s2)c1	JMJD2A Tudor inconclusive
C=CCN(CC=C)C(=S)NC(=O)/C=C/c1ccccc1	JMJD2A Tudor 22.4µM, HP1b chromo inh inconclusive
CC(C)Cc1nnc(NC(=O)Cc2cccs2)s1	G9a block 45µM, JMJD2A Tudor inconclusive, BAZ2B block 40µM
C/C(=N\N1C(=O)CSC1=S)c1ccc(Br)cc1	G9a block 39.8µM, Sfp inh inconclusive, BAZ2B block inconclusive
O=C(O)CP(=O)(O)O	G9a block 13µM!, JMJD2A Tudor inconclusive, BAZ2B block inconclusive
COc1ccccc1NC(=S)c1ccccc1	G9a block 7.9µM, Sfp inh 32µM
CCC(=O)N1CCc2cc(Br)cc(S(=O)(=O)N3CCN(c4ccc(C(C)=O)cc4)CC3)c21	none (no result: Sfp inh)
S=c1[nH]c(-c2ccccc2)cn1/N=C/c1cccc2ccccc12	JMJD2A Tudor inconclusive, BAZ2B block inconclusive
COc1ccc(NC(=S)NCC(c2ccco2)N2CCCC2)cc1 (stereo not given)	none
COc1ccc(-c2nnc(SCC(=O)N/N=C/c3ccccc3C(=O)O)n2-c2ccccc2)cc1	none
COC(=O)CCCC1=CC2=C(c3ccccc3)C(=O)C(C)(OC(=O)C3CCCC3)C(=O)C2=CN1CCCCO (stereo not given)	none
COCC(=O)Nc1nc(-c2ccccc2)c(C)s1	G9a block 44.7µM
CCOC(=O)C1(Cc2ccccc2)CCN(Cc2csc(C(C)=O)c2)CC1	none
COc1ccc(NCC(=O)N/N=C/c2ccc3c(c2)OCCO3)cc1	G9a block inconclusive, JMJD2A Tudor inconclusive, BAZ2B block inconclusive
Cc1noc(C)c1-c1cc(Nc2ccccc2)ncn1	none (no result: JMJD2A Tudor, BAZ2B block, HP1b chromo inh)
CCOC1=C/C(=C/c2c(N)n3nc(S(=O)(=O)CC)sc3nc2=O)C=CC1=O	G9a block 35.5µM
NC(=O)c1cc(-c2csc(-c3cccnc3)n2)ccc1O	G9a block 31.6µM, Sfp inh inconclusive
Cc1nonc1OCCCNc1ccc([N+](=O)[O-])cc1Cl	G9a block 1.26µM
Nc1nnc(SCCOc2cccc(Br)c2)s1	G9a block inconclusive
CCC1Nc2ncnc(N3CCOCC3)c2N(Cc2ccc(OC)cc2)C1=O (stereo not given)	JMJD2A Tudor 56µM (no result: G9a block, Sfp inh, BAZ2B block)
CC1=C/C(=C/N(C)c2ccccc2)C(=O)S1	G9a block inconclusive, Sfp inh 28µM, JMJD2A Tudor inconclusive, BAZ2B block inconclusive, HP1b chromo inh inconclusive
CCCCC(CC)C(=O)NCc1ccccc1OC (stereo not given)	none
O=C(COc1ccc(/C=N/NS(=O)(=O)c2ccccc2)cc1)N1CCOCC1	G9a block 39.8µM
Cc1ccc(C2(c3ccccc3)NC(=O)N(CC(=O)NC3CCCCC3)C2=O)cc1C (stereo not given)	G9a block 14.1µM (no result: Sfp inh)
Cc1csc(SCC(=O)Nc2cc(S(=O)(=O)N3CCOCC3)ccc2N2CCOCC2)n1	none
COC(=O)c1c(-c2ccc(OC)c(OC)c2)csc1N	G9a block inconclusive, BAZ2B block inconclusive
O=C(O)c1cccc2cccnc12	Sfp inh inconclusive, BAZ2B block inconclusive
COC(=O)c1ccc2c(=O)n(CCN3CCOCC3)c(SCC(=O)Nc3ccccc3Cl)nc2c1	none
CC1(C)Cc2c(sc3nc[nH]c(=O)c23)CO1	none
CCOC(=O)/C(=N\Nc1cc(Cl)ccc1Cl)N1CC(C)OC(C)C1 (stereo not given)	none
CC(=O)c1cc(-c2ccccc2)n(CC(=O)NCc2cccs2)c1C	none
Cc1cc(=S)[nH]c(=S)[nH]1	Sfp inh 44.7µM (no result: G9a block)
O=C(NCCSC1CCCCC1)c1ccccc1	G9a block 71µM
NS(=O)(=O)c1ccc(NC(=S)N2CCC(Cc3ccccc3)CC2)cc1	G9a block 14µM, Sfp inh 22µM, JMJD2A Tudor inconclusive, BAZ2B block inconclusive, HP1b chromo inh inconclusive
O=C(/C=C/c1ccco1)Nc1ccccc1C(=O)Nc1cccc(C(=O)O)c1	G9a block 50µM, Sfp inh inconclusive
N=c1c(S(=O)(=O)c2ccccc2)cc2c(=O)n3ccccc3nc2n1Cc1ccco1	Sfp inh inconclusive
Cc1ccc(/C=N/NC(=O)CSc2nnc(-c3ccccc3)n2-c2ccc(Cl)cc2)o1	G9a block 45µM, BAZ2B block inconclusive
CCOc1cc(-c2cc(-c3ccc(C)o3)nc(N)c2C#N)ccc1O	G9a block 40µM
Cc1ccc(CN(C(=O)c2csnn2)C(C(=O)NC2CCCC2)c2ccc(C)o2)cc1 (stereo not given)	none
CCCOC(=O)Nc1ccc(N2CCCCC2)cc1	G9a block 8.9µM, JMJD2A Tudor inconclusive, BAZ2B block 71µM
Nc1nnc(CC(c2ccccc2)c2ccccc2)s1	none
